From PubChem BioAssay
VP16 counter: VP16 counterscreen qHTS for inhibitors of ROR gamma transcriptional activity. Drosophila S2 Gal4-VP16 UAS-luciferase, luminescence, 20 h. Potency, µM (highest dose often 53.6 µM), hits mostly inhibitors. hit rate 3.5% among 310,000. AID 2546, 2010;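 note: Gal4-VP16 expression switched on by copper sulfate through the metallothionein promoter; nearly all actives have a fitted effect of over 50% in size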
RORg inh: qHTS for inhibitors of ROR gamma transcriptional activity. Nuclear receptor ROR-gamma (Mus musculus), P51450. Drosophila S2 Gal4-RORgamma UAS-luciferase reporter, 20 h. Potency, µM (highest dose often 53.6 µM), hits mostly inhibitors. hit rate 5.4% among 310,000; note: nearly all actives have a fitted effect of over 60% in size
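Using a luciferase readout, inhibitors were identified by reduced reporter activity in Drosophila cells coexpressing a copper-inducible Gal4–ROR gamma fusion and UAS-driven Photinus luciferase, incubated 20 hr after 700 uM copper sulfate.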
DT40 TDP1 no CPT: qHTS for Inhibitors of human tyrosyl-DNA phosphodiesterase 1 (TDP1): qHTS in cells in absence of CPT; DT40 Tdp1-/- hTDP1 cells, no CPT, ATP luminescence, 48 h; Potency, µM (titrated, usually from 46.2 µM), hits mostly inhibitors; hit rate 15% among 420,000; note: nearly all actives have a fitted effect of over 55% in size
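Seeded 400 DT40-hTDP1 cells/well (vehicle DMSO, no 20 nM CPT); pinned compounds; ≥48 hr at 37 °C; CellTiter-Glo luminescence as viability measure.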
DT40 TDP1 CPT: qHTS for Inhibitors of human tyrosyl-DNA phosphodiesterase 1 (TDP1): qHTS in cells in presence of CPT | chicken DT40 Tdp1-/-;hTDP1 cells + 20 nM CPT, ATP luminescence, 48 h | Potency, µM (titrated, usually from 46.2 µM), most hits filed as inhibitors | hit rate 12% among 420,000; note: nearly all actives have a fitted effect of over 55% in size
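Cell growth measured by CellTiter-Glo luminescence after a minimum 48 h, 37 C compound exposure with 20 nM CPT in Tdp1-knockout DT40 cells stably expressing hTDP1, seeded 400/well; qHTS titration format.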
ALOX12 inh: Primary qHTS assay for inhibitors of human arachidonate 12S-lipoxygenase (ALOX12): Round 2; Potency, µM (series often up to 108 µM), hits mostly inhibitors; AID 1671190, 2021; Polyunsaturated fatty acid lipoxygenase ALOX12 (Homo sapiens), P18054; hit rate 1.1% among 580,000; purified 12hLO, xylenol orange hydroperoxide absorbance
Target sequence (P18054 whole entry, looked up): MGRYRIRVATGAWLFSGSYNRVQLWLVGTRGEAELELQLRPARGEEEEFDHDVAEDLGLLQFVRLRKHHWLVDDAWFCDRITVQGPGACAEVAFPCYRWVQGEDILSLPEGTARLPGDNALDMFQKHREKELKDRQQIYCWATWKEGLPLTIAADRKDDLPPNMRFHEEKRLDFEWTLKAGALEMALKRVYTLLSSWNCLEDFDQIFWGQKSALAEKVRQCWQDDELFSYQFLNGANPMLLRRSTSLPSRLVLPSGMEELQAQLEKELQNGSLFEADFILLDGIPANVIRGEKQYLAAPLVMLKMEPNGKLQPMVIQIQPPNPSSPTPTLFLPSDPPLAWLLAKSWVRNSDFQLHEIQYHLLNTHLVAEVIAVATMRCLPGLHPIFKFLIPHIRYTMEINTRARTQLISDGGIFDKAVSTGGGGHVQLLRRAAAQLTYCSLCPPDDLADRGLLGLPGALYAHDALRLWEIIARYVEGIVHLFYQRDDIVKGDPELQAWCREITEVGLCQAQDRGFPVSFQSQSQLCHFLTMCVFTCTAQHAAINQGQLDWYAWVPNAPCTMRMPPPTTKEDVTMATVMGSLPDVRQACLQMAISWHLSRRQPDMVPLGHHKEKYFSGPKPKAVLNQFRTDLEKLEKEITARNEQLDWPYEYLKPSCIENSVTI
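Purified human 12hLO at 150 nM in 25 mM Hepes, 0.01% Triton X-100, pH 7.0, preincubated 15 min at room temperature with compound. Reaction started with 40 uM arachidonic acid, 30 min at room temperature. Hydroperoxide measured by Fe-xylenol orange, 573/405 nm absorbance ratio.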
ELG1 repair inh: qHTS screen for small molecules that inhibit ELG1-dependent DNA repair in human embryonic kidney (HEK293T) cells expressing luciferase-tagged ELG1; hit rate 2.3% among 330,000; HEK293T ELG1-luciferase reporter, luminescence, 16 h; DNA damage induced by 5-fluorouridine; Potency, µM (titrated, usually from 46.1 µM), most hits filed as inhibitors; note: nearly all actives have a fitted effect of over 55% in size
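Step one: seed 2,000 cells per well. Step two: pin-transfer compound or DMSO alongside 5-fluorouridine. Step three: incubate 16 hr, 37 °C, 5% CO2. Step four: add ONE-Glo, wait 30 min, read luminescence.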
Hits are given with their value; n = inactive; u = inconclusive; x = no result shown. The list is not random: actives were taken first. Their share in the collection is about 15%. Calls come from the whole dose curve; as a rule, active = well fitted curve in the direction sought with a large enough effect; inconclusive = small, poorly fitted or top-dose-only effect, or another doubt; inactive = no such curve, though single readings can be large; an effect the other way counts as inactive or inconclusive.

SMILES	VP16 counter	RORg inh	DT40 TDP1 no CPT	DT40 TDP1 CPT	ALOX12 inh	ELG1 repair inh
CCc1nc2c(=O)n(CC(=O)NCCC3=CCCCC3)nc(C)c2s1	x	x	x	x	n	x
C=CCN1C(=O)/C(=C/c2ccc(-c3ccc(F)cc3)o2)SC1=S	n	u	n	n	45µM	u
COc1ccc(C(=O)N2CCC3(CC2)NCCc2c3[nH]c3ccccc23)cn1	x	x	x	x	n	x
O=C(COc1ccc(C(=O)c2ccccc2)cc1)NCC1CCCCC1	u	n	16µM	16µM	n	n
CCN(c1ccc(OC)cc1)S(=O)(=O)N1CCCC(C(=O)NCc2cccc(C)c2)C1 (configuration not stated)	n	n	u	u	n	n
O=[N+]([O-])c1ccc(Sc2ccccn2)nc1	n	n	n	n	n	n
CN(C)/C=C/C(=O)c1ccc(-n2cccc2)cc1	n	n	n	n	u	u
COc1ccc(CN(C)CC(=O)Nc2cc3oc4ccccc4c3cc2OC)c(OC)c1	n	u	10µM	13µM	n	u
O=C(CC1CCN(C(=O)c2ccccc2F)C1)NC1CC1 (configuration not stated)	x	x	x	x	n	x
CC[C@]1(C(=O)OC)[C@H]2C(=O)N(C)C(=O)[C@H]2[C@H]2CN=C(SCc3ccc(C)cc3)N21	x	x	n	n	u	n
COc1ccc(C(=O)C(C)OC(=O)c2cc3cccc(OC)c3oc2=O)cc1 (configuration not stated)	x	x	x	x	n	x
CCOc1ccc(NC(=O)c2cc(-c3ccc[nH]3)n[nH]2)cc1	x	x	x	x	n	x
CC(C)(C)c1[nH]c2ccccc2c1C=O	x	x	x	x	n	x
Cc1cccc2nc(CSc3nc4ccccc4o3)cn12	u	18µM	n	n	n	u
CCc1cccc(C)c1Nc1nn2c(=O)c3ccccc3nc2s1	x	x	23µM	12µM	u	x
COC(=O)c1cccc(COC(=O)c2cc(C(C)=O)c[nH]2)c1	x	x	x	x	n	x
CC1=NS(=O)(=O)N(Cc2ccccc2)C=C1C(=O)OCc1noc(-c2ccc(C)c(C)c2)n1	x	x	x	x	n	x
CCN1CCN(Cc2c(O)ccc3oc(C)c(C(=O)Nc4cccc(C(F)(F)F)c4)c23)CC1	x	x	u	15µM	n	x
CC(C)CNC(=O)C(NC(=O)c1ccccc1)C1CCN(C(=O)c2ccccc2)CC1 (configuration not stated)	x	x	x	x	n	x
Cc1ccc(C(=O)/C=C/C(=O)O)cc1	7.9µM	11µM	26µM	u	n	n
CCCC(C)N1CC2(CCN(Cc3nnc(-c4ccccc4)o3)CC2)OC1=O (configuration not stated)	x	x	x	x	n	x
COc1ccc(N2CCN(C(c3cccs3)C(C)NC(=O)c3ccc4c(c3)OCO4)CC2)cc1 (configuration not stated)	n	n	21µM	u	n	u
CCc1nc2ccc(C(=O)Nc3cccc(OCC(=O)N(C)C)c3)cn2c1N(CC)CCOC	x	x	16µM	16µM	n	x
O=C(Nc1c(C(=O)N2CCN(c3ccccc3F)CC2)oc2ccccc12)c1ccc(Br)o1	x	x	u	18.4µM	n	x
Cc1cc(OC(C)C(=O)NCC2CCCO2)cc(C)c1Cl (configuration not stated)	n	n	n	n	u	n
SMILES	VP16 counter	RORg inh	DT40 TDP1 no CPT	DT40 TDP1 CPT	ALOX12 inh	ELG1 repair inh
CCN(CC)C(=O)[C@H]1C[C@H](CC(=O)NCC23CC4CC(CC(C4)C2)C3)C(=O)N2CCc3c([nH]c4ccc(Cl)cc34)[C@]12C	x	x	18µM	16µM	u	u
CC(C)CCNc1nc2c(c(=O)n(Cc3cccc(F)c3)c(=O)n2C)n1C	n	u	u	25.9µM	n	n
CC(C)(C)NC(=O)C(c1cccc2ccccc12)n1c(=O)c(-c2ccco2)nc2ccccc21 (configuration not stated)	x	x	u	23µM	45µM	x
O=C1CC(C(=O)NCc2ccc(C(F)(F)F)cc2)c2ccccc2N1 (configuration not stated)	x	x	x	x	n	x
CN(CC1CCOC1)C(=O)Nc1ccc(Br)cc1 (configuration not stated)	x	x	x	x	n	x
COc1cccc(CN2CC(Oc3ccccc3C(=O)NC3CC3)C2)n1	x	x	x	x	n	x
CCc1cc(C(=O)Nc2ccccc2C#N)cs1	x	x	x	x	n	x
N#CCn1cc(/C=N/NC(=O)c2cc3c(ccc4ccccc43)o2)c2ccccc21	n	n	12µM	21µM	n	n
C=C1[C@H](n2cnc3c(=O)[nH]c(N)nc32)C[C@H](O)[C@H]1CO	x	x	x	x	n	x
O=C(c1ccc2oc(CCCc3ccccc3)nc2c1)N1CCCC1	n	n	u	16.4µM	n	u
Cn1c(-c2sccc2OCc2ccccc2)n[nH]c1=S	n	n	u	n	u	n
COc1nccnc1NS(=O)(=O)c1ccc(NC(=S)NC(=O)c2ccccc2)cc1	n	n	u	n	35µM	n
COc1ccc(S(=O)(=O)N2CCOCC2)cc1NC(=O)CN1CCC(Cc2ccccc2)CC1	n	n	16.4µM	16.4µM	n	u
Cc1ccc(C)c(N2CCN(C3C(=O)Nc4ccccc4-n4nnnc43)CC2)c1 (configuration not stated)	x	x	16µM	21µM	n	x
Cc1ccc([C@@H]2CC=C(C(=O)O)[C@H](c3ccc(C(C)(C)C)cc3)N2S(=O)(=O)c2ccc(C)cc2)cc1	x	x	u	u	n	u
COc1ccc(N2CCN(C(CNC(=O)c3ccc(OC)c(OC)c3)c3cccnc3)CC2)cc1 (configuration not stated)	x	x	u	n	n	x
Cc1sc(NC(=O)c2ccco2)nc1-c1ccc2c(c1)CC(C)N2C(=O)C1CC1 (configuration not stated)	n	u	3.5µM	6.3µM	n	15µM
COc1ccc(Cn2nc(C)n(N(C)c3ncc(C(F)(F)F)cc3Cl)c2=O)cc1	n	n	9.2µM	16.4µM	u	n
CC(=O)Cc1cc(O)c2ccccc2c1OC(=O)c1ccccc1	n	n	15µM	u	n	n
COc1ccc(NC(=O)C2=C(C)Nc3c(C(=O)Nc4ccc(C)cc4)cnn3C2c2cc(OC)ccc2OC)cc1 (configuration not stated)	x	x	u	n	n	x
O=C1CC(c2ccccc2)N(C(=O)CNC(=O)NC2CCCCC2)CCCCCCN1 (configuration not stated)	x	x	x	x	n	x
COCCCNC(=O)c1ccc2c3c(onc13)-c1ccccc1C2=O	u	n	15µM	7.3µM	x	u
CCOC(=O)C1=C[C@@H](C(C)(C)C)N(S(=O)(=O)c2ccc([N+](=O)[O-])cc2)[C@H]1c1cccc(Cl)c1	x	x	x	x	n	x
CCN(CC)C(=O)N1CCC(n2c(C)cnc2C2CCOCC2)CC1	x	x	x	x	n	x
